For some of these results: Entries with a potency or affinity are not part of this list.

Common to all, as to parameters: scale not given: direction of the effect not stated beside the values
Test [1] has as its target Protein translocase subunit SecA (Escherichia coli (strain K12)) (UniProt P10408). Briefly: Assay to Identify E. coli SecA ATPase Inhibitors. The settings on record: 30 µM. The test is classed as functional.
Test [2] has as its target T1, Ubiquitin-activating enzyme e1, putative (Leishmania donovani (strain BPK282A1)) (UniProt E9BSI1).
T1 sequence (whole entry): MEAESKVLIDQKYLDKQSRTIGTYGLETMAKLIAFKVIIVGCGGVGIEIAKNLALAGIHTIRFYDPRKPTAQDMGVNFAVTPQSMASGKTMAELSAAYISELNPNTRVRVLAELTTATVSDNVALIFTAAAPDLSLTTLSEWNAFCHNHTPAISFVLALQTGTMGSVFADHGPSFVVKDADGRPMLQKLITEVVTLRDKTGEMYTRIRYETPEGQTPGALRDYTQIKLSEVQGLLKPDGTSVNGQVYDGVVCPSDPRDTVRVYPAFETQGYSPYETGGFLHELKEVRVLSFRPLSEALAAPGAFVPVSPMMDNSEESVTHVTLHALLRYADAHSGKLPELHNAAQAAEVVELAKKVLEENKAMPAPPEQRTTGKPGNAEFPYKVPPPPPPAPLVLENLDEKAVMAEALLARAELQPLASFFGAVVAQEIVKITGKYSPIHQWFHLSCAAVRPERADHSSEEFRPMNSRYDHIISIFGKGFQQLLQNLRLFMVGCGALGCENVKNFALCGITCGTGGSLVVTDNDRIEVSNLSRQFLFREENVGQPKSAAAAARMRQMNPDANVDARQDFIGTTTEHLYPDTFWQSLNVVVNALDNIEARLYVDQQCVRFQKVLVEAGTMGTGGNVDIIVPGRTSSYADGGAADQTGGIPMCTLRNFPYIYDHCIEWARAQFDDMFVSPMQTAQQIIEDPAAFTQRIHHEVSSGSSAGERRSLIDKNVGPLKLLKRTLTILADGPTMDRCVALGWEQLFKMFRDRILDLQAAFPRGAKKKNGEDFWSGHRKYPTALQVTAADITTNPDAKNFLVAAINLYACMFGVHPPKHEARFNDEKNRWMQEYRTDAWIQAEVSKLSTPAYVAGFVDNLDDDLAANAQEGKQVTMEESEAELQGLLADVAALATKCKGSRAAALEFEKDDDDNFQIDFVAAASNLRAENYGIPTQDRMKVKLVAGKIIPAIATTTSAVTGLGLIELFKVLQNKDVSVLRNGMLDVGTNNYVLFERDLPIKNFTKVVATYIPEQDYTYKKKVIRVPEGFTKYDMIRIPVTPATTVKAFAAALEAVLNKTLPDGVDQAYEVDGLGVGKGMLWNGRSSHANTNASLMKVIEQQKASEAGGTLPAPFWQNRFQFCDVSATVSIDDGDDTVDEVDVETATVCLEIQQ
Briefly: Leishmania donovani Ubiquitin Activating Enzyme (LdE1). Format: functional. The settings on record: 30 µM.

The target in test [3] is AMP-activated protein kinase, AMPK (Homo sapiens) (UniProt P54646+O43741+P54619+Q9UGJ0+Q9Y478+Q13131+Q9UGI9). Briefly: AMP-dependent Kinase enzyme assay. An in vitro enzyme assay that detects ADP turnover that is directly proportional to AMPK activity. This uses naive AMPK that is activated during the assay with MK-8722. The settings on record: 30 µM. Format: functional.

The target in test [4] is Sialic acid-binding Ig-like lectin 9 (Homo sapiens) (UniProt Q9Y336). As to the kind of experiment: Hs-Siglec9 ALPHAscreen SOP 20170721. Particulars: 10 µM.
For the next test, the system named is Trypanosoma cruzi. As to the kind of experiment: Trypanosoma cruzi phosphomannomutase and mannose-1-phosphate guanylyltransferase assay. The test is classed as functional. The settings on record: 10 µM.
Test [5] has as its target T2, Arginase-2, mitochondrial (Homo sapiens) (UniProt P78540).
T2 sequence (whole entry): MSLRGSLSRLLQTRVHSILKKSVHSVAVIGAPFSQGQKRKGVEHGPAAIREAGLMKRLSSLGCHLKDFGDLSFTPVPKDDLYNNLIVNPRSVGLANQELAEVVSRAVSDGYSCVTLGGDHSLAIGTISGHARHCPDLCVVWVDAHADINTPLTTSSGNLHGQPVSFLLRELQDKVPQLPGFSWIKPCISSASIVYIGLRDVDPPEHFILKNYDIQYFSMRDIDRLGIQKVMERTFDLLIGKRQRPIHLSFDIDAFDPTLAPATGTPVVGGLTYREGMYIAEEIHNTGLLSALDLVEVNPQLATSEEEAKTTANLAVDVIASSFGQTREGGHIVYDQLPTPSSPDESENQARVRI
Briefly: in vitro enzyme assay to detect the production of urea directly proportional to the activity of Arginase II. Further: in the data most compounds retested in dose-response had high values. Format: functional. The settings on record: 33.3 µM.

Test [6] deals with T3, Proteasome subunit beta (Trypanosoma cruzi) (UniProt O96673).
T3 sequence (whole entry): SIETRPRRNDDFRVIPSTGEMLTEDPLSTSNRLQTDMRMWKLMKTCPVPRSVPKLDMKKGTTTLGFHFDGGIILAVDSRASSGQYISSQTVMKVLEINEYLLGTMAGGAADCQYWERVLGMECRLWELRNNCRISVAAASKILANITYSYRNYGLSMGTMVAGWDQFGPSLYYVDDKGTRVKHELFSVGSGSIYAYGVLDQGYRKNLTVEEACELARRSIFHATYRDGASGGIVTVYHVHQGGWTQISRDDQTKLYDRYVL
As to the kind of experiment: Trypanosoma cruzi proteasome chymotrypsin-like activity (TcProtChymo) assay. Further: in the data most compounds retested in dose-response had high values. Format: functional. The settings on record: 9.37 µM.

The species entered for another test is Homo sapiens. Briefly: To identify inhibition of the IFN signalling (Jak-Stat) pathway via expression of an eGFP reporter gene under the control of an IFN-stimulated response element (ISRE) containing MxA promoter. Particulars: 30 µM. Format: functional. On the technique in general: A reporter such as luciferase makes a cellular process visible.
In test [7] the target is T4, Tyrosyl-tRNA synthetase, putative (Trypanosoma cruzi (strain CL Brener)) (UniProt Q4DSP6).
T4 sequence (whole entry): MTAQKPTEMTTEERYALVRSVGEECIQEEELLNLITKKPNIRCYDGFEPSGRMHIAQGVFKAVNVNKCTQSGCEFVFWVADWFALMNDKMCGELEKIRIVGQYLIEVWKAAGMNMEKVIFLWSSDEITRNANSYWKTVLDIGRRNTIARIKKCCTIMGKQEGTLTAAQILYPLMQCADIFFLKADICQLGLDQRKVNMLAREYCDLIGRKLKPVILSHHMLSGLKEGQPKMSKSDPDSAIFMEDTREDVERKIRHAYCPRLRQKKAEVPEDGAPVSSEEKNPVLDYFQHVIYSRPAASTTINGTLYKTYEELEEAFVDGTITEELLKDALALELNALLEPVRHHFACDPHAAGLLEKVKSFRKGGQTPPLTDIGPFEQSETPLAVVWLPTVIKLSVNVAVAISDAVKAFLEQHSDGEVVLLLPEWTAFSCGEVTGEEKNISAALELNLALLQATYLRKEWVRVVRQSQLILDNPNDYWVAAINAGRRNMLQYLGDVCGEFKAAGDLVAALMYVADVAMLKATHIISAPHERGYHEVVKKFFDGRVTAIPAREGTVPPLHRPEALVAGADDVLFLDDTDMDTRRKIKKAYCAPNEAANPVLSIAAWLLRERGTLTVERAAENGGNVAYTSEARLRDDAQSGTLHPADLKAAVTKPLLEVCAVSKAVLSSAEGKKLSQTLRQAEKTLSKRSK
As to the kind of experiment: Trypanosoma cruzi tyrosyl tRNA synthetase (TcYRS) _High Tyrosine SOP. Further: in the data most compounds retested in dose-response had high values. Format: functional. Particulars: 30 µM.

Test [8] has as its target T4, Tyrosyl-tRNA synthetase, putative (Trypanosoma cruzi (strain CL Brener)). As to the kind of experiment: Trypanosoma cruzi tyrosyl tRNA synthetase (TcYRS) SOP. The test is classed as functional. Particulars: 30 µM.
Test [9] deals with Chromo domain-containing protein 1 (Saccharomyces cerevisiae (strain ATCC 204508 / S288c) (Baker's yeast)) (UniProt P32657). As to the kind of experiment: ScCHD-1 Enzyme Inhibition Assay. Further: in the data most compounds retested in dose-response had high values. Format: functional. The settings on record: 30 µM.
Sequence of Chromo domain-containing protein 1 (Saccharomyces cerevisiae (strain ATCC 204508 / S288c) (Baker's yeast)) (P32657 whole entry, the tested form may be a part): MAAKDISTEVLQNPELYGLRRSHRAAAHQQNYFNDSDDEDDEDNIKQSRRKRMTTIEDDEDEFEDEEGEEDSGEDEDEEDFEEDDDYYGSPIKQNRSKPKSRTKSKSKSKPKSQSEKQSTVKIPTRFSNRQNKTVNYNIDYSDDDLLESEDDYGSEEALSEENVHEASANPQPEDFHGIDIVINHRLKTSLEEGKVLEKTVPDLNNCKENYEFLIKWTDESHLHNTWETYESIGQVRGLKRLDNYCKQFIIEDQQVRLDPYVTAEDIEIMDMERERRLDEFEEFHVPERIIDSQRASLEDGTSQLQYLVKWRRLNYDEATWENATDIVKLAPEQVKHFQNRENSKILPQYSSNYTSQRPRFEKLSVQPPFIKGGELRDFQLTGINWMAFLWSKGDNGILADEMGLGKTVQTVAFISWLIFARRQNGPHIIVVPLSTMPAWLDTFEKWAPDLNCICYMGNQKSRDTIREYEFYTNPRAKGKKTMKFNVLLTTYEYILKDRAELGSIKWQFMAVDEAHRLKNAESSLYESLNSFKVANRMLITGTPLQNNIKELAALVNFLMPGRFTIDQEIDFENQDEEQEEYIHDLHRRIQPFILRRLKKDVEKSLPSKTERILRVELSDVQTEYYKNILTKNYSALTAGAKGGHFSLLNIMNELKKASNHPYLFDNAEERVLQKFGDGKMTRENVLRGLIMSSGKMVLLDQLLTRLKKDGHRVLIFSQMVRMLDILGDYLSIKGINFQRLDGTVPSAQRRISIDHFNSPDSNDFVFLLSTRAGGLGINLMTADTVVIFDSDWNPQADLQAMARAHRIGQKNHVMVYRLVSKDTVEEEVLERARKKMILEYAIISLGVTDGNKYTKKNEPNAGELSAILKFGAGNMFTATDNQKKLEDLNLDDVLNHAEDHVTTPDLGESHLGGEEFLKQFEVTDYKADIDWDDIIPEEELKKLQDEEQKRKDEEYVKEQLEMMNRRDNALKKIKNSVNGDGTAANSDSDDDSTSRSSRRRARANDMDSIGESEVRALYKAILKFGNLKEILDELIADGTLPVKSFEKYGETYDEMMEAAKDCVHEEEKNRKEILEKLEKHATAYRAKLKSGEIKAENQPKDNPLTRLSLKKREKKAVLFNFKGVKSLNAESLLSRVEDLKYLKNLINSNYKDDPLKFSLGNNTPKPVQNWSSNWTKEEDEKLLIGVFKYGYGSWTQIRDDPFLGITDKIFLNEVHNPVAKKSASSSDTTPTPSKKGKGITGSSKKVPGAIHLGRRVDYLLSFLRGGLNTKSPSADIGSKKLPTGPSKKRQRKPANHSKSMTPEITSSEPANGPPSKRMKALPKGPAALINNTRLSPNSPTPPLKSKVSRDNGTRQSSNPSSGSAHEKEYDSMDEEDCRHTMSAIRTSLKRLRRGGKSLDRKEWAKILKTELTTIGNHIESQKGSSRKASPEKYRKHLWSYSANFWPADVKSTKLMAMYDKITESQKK

Sequence of Sialic acid-binding Ig-like lectin 9 (Homo sapiens) (Q9Y336 whole entry): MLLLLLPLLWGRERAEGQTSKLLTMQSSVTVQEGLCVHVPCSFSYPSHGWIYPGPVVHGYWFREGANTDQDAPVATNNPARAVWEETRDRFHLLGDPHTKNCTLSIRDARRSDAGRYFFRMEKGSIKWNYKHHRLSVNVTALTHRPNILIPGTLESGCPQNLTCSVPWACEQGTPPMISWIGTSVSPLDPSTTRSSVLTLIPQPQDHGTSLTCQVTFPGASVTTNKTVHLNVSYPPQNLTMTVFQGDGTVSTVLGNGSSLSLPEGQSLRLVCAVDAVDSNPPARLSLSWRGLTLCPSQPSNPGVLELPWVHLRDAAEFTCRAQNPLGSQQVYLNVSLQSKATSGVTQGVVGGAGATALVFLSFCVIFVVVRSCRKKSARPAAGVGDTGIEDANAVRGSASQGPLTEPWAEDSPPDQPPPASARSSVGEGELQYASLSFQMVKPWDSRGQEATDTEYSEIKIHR
Sequence of Protein translocase subunit SecA (Escherichia coli (strain K12)) (P10408 whole entry): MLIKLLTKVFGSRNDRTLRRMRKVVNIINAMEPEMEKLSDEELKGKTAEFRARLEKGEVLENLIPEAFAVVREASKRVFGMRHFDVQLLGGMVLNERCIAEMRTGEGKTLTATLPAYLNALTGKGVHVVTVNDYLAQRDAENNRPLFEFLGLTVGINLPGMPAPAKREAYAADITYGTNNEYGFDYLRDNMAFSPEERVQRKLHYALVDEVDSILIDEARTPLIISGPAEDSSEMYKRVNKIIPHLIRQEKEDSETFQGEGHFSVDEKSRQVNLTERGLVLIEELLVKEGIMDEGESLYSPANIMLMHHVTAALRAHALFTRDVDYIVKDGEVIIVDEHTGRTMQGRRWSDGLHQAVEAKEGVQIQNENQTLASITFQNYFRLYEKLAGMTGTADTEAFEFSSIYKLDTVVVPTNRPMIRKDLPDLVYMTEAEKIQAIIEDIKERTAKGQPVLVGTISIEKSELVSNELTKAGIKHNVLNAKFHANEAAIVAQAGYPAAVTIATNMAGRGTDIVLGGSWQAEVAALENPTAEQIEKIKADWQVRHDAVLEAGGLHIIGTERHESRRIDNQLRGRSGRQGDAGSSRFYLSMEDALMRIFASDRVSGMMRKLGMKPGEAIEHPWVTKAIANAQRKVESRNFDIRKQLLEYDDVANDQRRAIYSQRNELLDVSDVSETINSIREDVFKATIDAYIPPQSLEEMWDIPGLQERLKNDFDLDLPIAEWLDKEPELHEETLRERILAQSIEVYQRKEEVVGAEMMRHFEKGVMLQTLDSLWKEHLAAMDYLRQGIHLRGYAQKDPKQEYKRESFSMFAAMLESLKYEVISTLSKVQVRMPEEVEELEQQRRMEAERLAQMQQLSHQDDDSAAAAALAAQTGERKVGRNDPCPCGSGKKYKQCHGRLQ

`CCOC(=O)CN1CCC(C(=O)c2cc(F)ccc2F)CC1`: the Percent Effect in test [1] was -9.27%; in [2], -5.26%; in test [3] it was -10.9%; in [4], 11.4%; in the test on Trypanosoma cruzi it was 12.4%; in test [5], -1.53%. The Percent Effect in test [6] was 4.01%; in the test filed under Homo sapiens, 2.26%; in test [7], 5.39%; in [8] it was 7.32%; in test [9] it was -11.5%.

For the compound `Cn1ccnc1C(NCc1csc(Br)c1)c1ccccc1` (stereo unspecified), the Percent Effect was -4.88% in test [1]; 21.6% in test [2]; 3.42% in test [3]; 17.4% in test [4]; 4.92% in the test with Trypanosoma cruzi; 1.66% in [5]. For the same compound, the Percent Effect was 13.8% in test [6]; 12.7% in the test filed under Homo sapiens; 12.9% in test [7]; 30.5% in test [8]; -7.11% in [9].

With `Cn1cc(Cl)cc1C(=O)N1CCCN(Cc2cccs2)CC1`, the Percent Effect in test [1] was -2.72%; in test [2], -10.5%; in test [3], 7.51%; in test [4], -1.79%; in the test on Trypanosoma cruzi, 1.32%; in test [5], 1.53%. Also, the Percent Effect was -1.34% in [6]; -3.88% in the test listed under Homo sapiens; 4.41% in test [7]; 0% in test [8]; 7.24% in test [9].

Regarding `Cc1cc(N2CCC3(CCC(=O)N(CC4CC4)C3)CC2)nc(N)n1`, the Percent Effect was -4.29% in test [1]; 5.41% in [2]; -2.2% in test [3]; 5.16% in test [4]; -0.88% in the test on Trypanosoma cruzi; -1.74% in test [5]. The Percent Effect in [6] is 8.15%; in the test listed under Homo sapiens, 7.43%; in test [7] it was 9.68%; in [8] it was 8.64%; in test [9], -3.15%.

Consider `Cc1cc(N2CCC(c3nnc(CN(C)C)n3C3CC3)CC2)ccn1`, for which the Percent Effect in [1] is -5.32%; in [2] it was -1.39%; in test [3], 34.9%; in [4] it was -1.61%; in the test on Trypanosoma cruzi it was -4.37%; in test [5], -0.883%. The Percent Effect in [6] was 16.1%; in the test filed under Homo sapiens it was -6.01%; in test [7], 1.05%; in test [8], -5.13%; in test [9] it was -4.13%.

With `COCCN1CCc2cc(C(=O)NCC3CC3)c(NC(C)C)nc2CC1`, the Percent Effect in test [1] was -2.06%; in test [2], 8%; in test [3], 4.16%; in [4], 9.64%; in the test on Trypanosoma cruzi, -1.74%; in test [5], -27.8%. Moreover, the Percent Effect in [6] was 13.2%; in the test filed under Homo sapiens, 55.7%; in [7] it was 1.04%; in [8], 12.5%; in test [9], -10.2%.

With `Cc1nn(C)c(N(C)C)c1CNCc1ccccc1CN(C)C`, the Percent Effect in [1] is -1.22%; in test [2] it was 24.1%; in [3] it was -13.2%; in test [4], -7.18%; with Trypanosoma cruzi, -1.54%; in [5], -6.24%. For the same compound, the Percent Effect in test [6] is 15.9%; in the test listed under Homo sapiens, -0.0229%; in test [7] it was 1.04%; in [8], 2.53%; in [9], -30.7%.

For the compound `Cn1c(C(F)(F)F)nn(CCNC(=O)NCc2ccccc2)c1=O`, the Percent Effect is -6.75% in test [1]; 0% in [2]; -5.98% in [3]; 26.1% in test [4]; 7.25% in the test with Trypanosoma cruzi; 15% in [5]. Also, the Percent Effect in test [6] was 1.6%; in the test filed under Homo sapiens, 8.74%; in test [7] it was 4.3%; in [8], 12.5%; in test [9] it was -7.03%.

Regarding `O=C(NC1CC(=O)N(Cc2cccc(F)c2)C1)c1ccncc1` (stereo unspecified), the Percent Effect is -2.44% in test [1]; -8.11% in test [2]; 4.25% in test [3]; -3.94% in test [4]; -1.93% in the test on Trypanosoma cruzi; -0.476% in test [5]. In addition, the Percent Effect amounted to 10.7% in test [6]; 1.72% in the test listed under Homo sapiens; 1.59% in test [7]; 4.88% in test [8]; 0.971% in [9].

With `O=C(NCc1nnc2n1CCCC2)N(Cc1ccccc1F)C1CC1`, the Percent Effect was -2.88% in test [1]; 5.41% in test [2]; -1.8% in test [3]; 0.0872% in [4]; -2.12% with Trypanosoma cruzi; -2.38% in [5]. For the same compound, the Percent Effect in test [6] is 12.8%; in the test filed under Homo sapiens, 7.52%; in test [7], 0.529%; in test [8], 0%; in test [9], -4.24%.

Take `CSCC(=O)N1C[C@H]2CC[C@@H]1CN(Cc1ccccc1)C2`: the Percent Effect in test [1] is -2.57%; in test [2], 8.22%; in test [3], 14.1%; in [4], -0.0854%; with Trypanosoma cruzi it was 0%; in test [5], 0.455%. The Percent Effect in test [6] is 10.8%; in the test filed under Homo sapiens, 15.3%; in [7], 11.8%; in test [8], 12.5%; in test [9] it was -6.22%.
